Screening data (PubChem)
In the library only some 3.8% were active in any assay of this set; here they are far more common.
HT1080 IDH1KD tx = toxicity to HT-1080 IDH1 knockdown cells (counter line) | Potency, µM (doses to about 46.1 µM), inactives show at the top dose activity, negative = toxicity, hits mostly cytotoxic | HT-1080 IDH1 knockdown viability, ATP luminescence, 48 h | hit rate 2% among 360,000 | AID 686971;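 further: 0% = DMSO wells and -100% = cell-free medium wells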
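In this qHTS, HT-1080 cells depleted of IDH1 are exposed for 48 h at 37 °C to compound titrations. Toxicity is scored from CellTiter-Glo luminescence, with DMSO as full viability and medium alone as none.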
HT1080-NT tox = kills 2HG-producing HT-1080-NT fibrosarcoma cells; HT-1080-NT fibrosarcoma viability, CellTiter-Glo ATP luminescence, 48 h; Potency, µM (top dose mostly 46.1 µM), for the others: at the highest dose activity, negative = less viability, hits mostly cytotoxic; hit rate 1.6% among 360,000;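 further: NT is the 2HG producing partner of a matched IDH1 knockdown line; 0% = DMSO-treated cells and -100% = media-only wells without cells; nearly all actives have a fitted effect of over 55% in size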
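Viability of the 2HG-overproducing fibrosarcoma line after 48 hours of compound exposure at 37 degrees C was determined by luminescence with CellTiter-Glo, and concentration-effect curves were then fitted and categorized.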
ATXN2 expr inh = reduces ATXN2 reporter expression in HEK-293 cells. HEK-293 ATXN2-luciferase reporter, luminescence, 24 h. hit rate 0.72% among 360,000. Potency, µM (top dose mostly 57 µM), without a hit: top-dose activity change, negative = inhibition, actives largely listed as inhibitors. AID 1745845; further: on the % scale 0 is the no-effect control and ±100 the full control effect; nearly all actives have a fitted effect of over 55% in size
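ATXN2-luciferase reporter cells (luciferase flanked by upstream and downstream ATXN2 gene portions) were treated 24 h at 37 °C with compounds at up to 57 uM. SteadyGlo luminescence gave expression; GF-AFC fluorescence gave viability.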
HepG2 tox = HepG2 cytotoxicity, counter-screen for TGF-b inhibitors; HepG2 CAGA-GFP viability, ATP luminescence, 18 h; hit rate 0.76% among 410,000; AID 588856; Potency, µM (top dose mostly 46.1 µM), inactives show at the highest dose activity change, negative = cytotoxicity, hits mostly cytotoxic
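HepG2 CAGA-GFP cells (1000/well, DMEM with 1% FBS) received compound, then TGF-beta at 500 pg/mL final, and were incubated 18 hours at 37 degrees C. Viability was read by CellTiter-Glo luminescence. Media-only wells were set as complete cell-killing and DMSO as no toxicity.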
ATXN viability = reduces viability in counter-screen for ATXN expression inhibitors | S2 cells (HEK-293 line with an ATXN2-luciferase reporter) viability, CellTiter-Fluor protease fluorescence, 24 h | hit rate 0.49% among 400,000 | Potency, µM (doses to about 56.7 µM), most hits filed as cytotoxic; further: nearly all actives have a fitted effect of over 40% in size
TGFb inhibitor = TGF-b pathway inhibition. HepG2 CAGA-GFP TGF-b/SMAD3 reporter, GFP fluorescence, 18 h; TGF-beta stimulated, 500 pg/mL final. Potency, µM (top dose mostly 46.1 µM), without a hit: top-dose activity, negative = inhibition, hits mostly inhibitors. hit rate 1.2% among 410,000; further: on the % scale 0 is the no-effect control and ±100 the full control effect; nearly all actives have a fitted effect of over 65% in size
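Inhibition of TGF-beta-driven CAGA-GFP reporter expression in HEPG2 cells is measured by cellular GFP fluorescence after 18 h stimulation with 500 pg/mL recombinant TGF-beta in 1% FBS medium at 37 degrees C.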
* marks the source's active call; other numbers are inactive results; i = inactive; ? = inconclusive; . = not tested or not shown; ! = not active in a repeat; [ ] = another dose, or the depositor's remark. The call rests on the fitted dose curve; in most records, active means well fitted curve in the direction sought with a large enough effect; inconclusive means small, poorly fitted or top-dose-only effect, or another doubt; inactive means no such curve, though single readings can be large; an effect the other way counts as inactive or inconclusive. Potency means the concentration at half of the fitted maximal effect.

SMILES | HT1080 IDH1KD tx | HT1080-NT tox | ATXN2 expr inh | HepG2 tox | ATXN viability | TGFb inhibitor
COc1cc2ccccc2cc1C(=O)Nc1ccc2oc(-c3cccc(C)c3)nc2c1 | . | . | 17% | -5% | i | 2%
O=C1NC(=O)C(=Cc2ccc3nccnc3c2)S1 | . | . | 5%[25.6 µM] | . | . | .
O=C(c1ccc(Cl)c(Cl)c1)N1CCC(=O)N(C(COCc2cccc(C(F)(F)F)c2)Cc2ccccc2)CC1 (configuration not stated) | ? | ? | ? | -27% | ? | ?
C/C(=N\NC(=O)COc1cccc(C)c1)c1ccc2ccccc2c1O | ? | 21µM* | ? | -59% | i | 5.6µM*
Cc1cccc(NC(=O)CCS(=O)(=O)c2cc(Br)cc3c2N(C(=O)C2CC2)CC3)c1 | . | . | 2% | -3% | i | 1%
CC(=O)N(Cc1ccc2c(c1)OCO2)Cc1cc2ccc(C)cc2nc1-c1cccc(C)c1 | . | . | . | . | i | .
O=C(NCc1ccccc1Cl)c1ccc(CSCc2cccc(F)c2)o1 | . | . | . | -24% | . | ?
CN(Cc1cccc2cnccc12)C(=O)c1cc(COc2ccc(F)cc2F)on1 | -13% | 4% | ? | -39% | i | -17%
CN(C)CCOCCOc1ccc(Cl)cc1C(C)(C)C | ? | ? | -27% | -28% | i | -23%
CC(C)(C)NCC(O)CON=C1c2ccccc2-c2ccccc21 (configuration not stated) | 15µM* | 18µM* | -36% | 11µM* | . | ?
CN(CC(=O)Nc1cccc(F)c1)C(=O)c1ccc(COc2ccccc2)cc1 | -21% | 26µM* | -3% | -13% | ? | -11%
CC(C)C[C@H](NC(=O)c1nc[nH]c1C(=O)NC(c1ccccc1)c1ccccc1)C(=O)OC(C)(C)C | 21µM* | 26µM* | ? | 0% | ? | ?
CCOC(=O)c1cnc2ccc(C)cc2c1NCCc1ccc(OC)c(OC)c1 | . | . | -14% | -51% | i | 11µM*
Cc1ccc(N2C(=O)CC(N3CCN(c4ccc(F)cc4)CC3)C2=O)c(C)c1 (configuration not stated) | 2% | 1% | 2% | -4% | i | -8%
COc1ccc(C[C@@H]2CN3C(=NC[C@@H]3C)N2C[C@H](C)NC(=O)CCC2CCCCC2)cc1 | -12% | 4% | 6% | -1% | i | -7%
COc1ccc(C2CC(O)(c3ccccc3)Oc3cc(OC)ccc32)cc1 (configuration not stated) | ? | ? | -18% | 13µM*! | ? | 18µM*
COc1ccc(NC(=O)C(=O)NCCC2CCCCN2S(=O)(=O)c2ccccc2)cc1 (configuration not stated) | 13µM* | ? | -23% | -37% | i | -23%
CC1=C[C@@H]2[C@@H]([C@@H](O)C[C@@]3(C)[C@H]2C[C@@H](C)[C@]3(O)C(=O)CO)[C@@]2(C)Cc3cnn(-c4ccccc4)c3C=C12 | . | . | -23% | . | . | .
Cc1ccc2nc(NC(=O)c3ccc(OCC4CCCO4)cc3)sc2c1 (configuration not stated) | 7.3µM* | -23% | -44% | -19% | i | -5%
COc1ccc2c(c1)c1c(c(=O)n(-c3ccc(OC)c(OC)c3)c(=O)n1Cc1ccccc1F)n2C | . | . | 16% | -9% | i | -20%
Cn1c(=O)n(-c2ccc(F)c(Cl)c2)c(=O)c2sc3ccccc3c21 | . | . | 11% | 2% | ? | -1%
O=C(NCC1(N2CCOCC2)CCCCC1)c1cnn(-c2nccc(-c3ccco3)n2)c1C1CC1 | . | . | . | . | i | .
COCc1cc(=O)n2[nH]c(C)c(-c3ccc(Cl)cc3)c2n1 | ? | -23% | . | 14µM* | i | -11%
COc1ccc(CN2CCN(CC(O)Cn3c4ccccc4c4ccccc43)CC2)cc1 (configuration not stated) | ? | 18µM* | ? | -108% | ? | ?
Cc1c(C(=O)N2CCOCC2)sc(NC(=O)CCl)c1C#N | 12µM* | 13µM* | -12% | -8% | i | 0%
SMILES | HT1080 IDH1KD tx | HT1080-NT tox | ATXN2 expr inh | HepG2 tox | ATXN viability | TGFb inhibitor
CN=C(NC)NCc1ccccc1 | . | . | . | . | i | .
Cc1cc(Br)ccc1NC(=O)c1cn(C2CCCC2)c(=O)c2c1c1ccccc1n2C | . | . | . | -2% | . | ?
COc1cccc(Cl)c1NC(=O)N1CCc2c([nH]c3ccccc23)C1C(F)(F)F (configuration not stated) | ? | 21µM* | ? | -38% | ? | ?
COc1cc(=O)n2c(c1C(=O)N(C)Cc1nonc1C)CCN(Cc1ccsc1)CC2 | . | . | . | . | i | .
Cc1ccc(-n2c(SCc3cccc(F)c3)nc3[nH]ncc3c2=O)cc1C | . | . | -14% | 20µM* | ? | ?
CCC(CO)Oc1cc(NCc2ccc(Cl)cc2Cl)c2ncn(C(C)C)c2c1 (configuration not stated) | ? | ? | -3% | -72% | ? | 20µM*
COC(=O)[C@@H](NC(=O)C1CCCN(c2nc(C)c3ccc(C)cc3n2)C1)C(C)C (some centres not stated) | . | . | . | . | i | .
Cc1cc(=O)n(CC(=O)N2CCN(c3ccc(F)cc3)CC2)c2c1c(C)nn2C | . | . | ? | -32% | ? | 7.1µM*
Cc1cccc(CNC(=O)c2ccc3c(c2)N(C)C(=O)C2CCCCN32)c1 (configuration not stated) | . | . | 237% | -26% | i | 32%
CC(C)CN(CC(C)C)CC(O)COc1ccccc1Br (configuration not stated) | ? | ? | -28% | 11µM* | i | 11µM*
O=C(NCCc1csc(-c2ccc(C(F)(F)F)cc2)n1)c1ccc(F)c(F)c1 | . | . | 20µM* | -74% | ? | 11µM*
COc1ccc(S(=O)(=O)Nc2ccc(O)c3ccccc23)cc1 | -21% | -1% | ? | -100% | 20µM* | ?
Cc1ccc2c(c1)c1c(n2CC(O)CNC2CCCCC2)CCCC1 (configuration not stated) | 16µM* | 21µM* | ? | -104% | ? | ?
COc1ccc(CCN(C)CC(O)COc2c(C)ccc(C)c2C)cc1OC (configuration not stated) | -29% | -22% | -25% | -16% | i | -12%
COc1cc(NC(=O)CSc2ccc(-c3sc(C)nc3C)nn2)cc(OC)c1 | . | . | . | -25% | . | ?
CCOc1ccc(NC(=O)CSc2cn(CC(=O)N3CCCCCC3)c3ccccc23)cc1 | . | . | . | -6% | . | ?
CC(C)(C)c1ccc(-n2nc(C(N)=O)c(O)cc2=O)cc1 | 1% | -4% | 19% | -21% | ? | 8%
